# Data from PubChem BioAssay AID720517 (National Center for Advancing Translational Sciences (NCATS), 2013).
# Records with an inconclusive call do not appear. Entries that show only a call come without a potency. Activity calls are given as the source filed them. The call rests on the fitted dose curve; in most records, active means well fitted activation curve with a large enough effect; inconclusive means small, poorly fitted or top-dose-only effect; inactive means flat fitted curve, though single readings scatter.
# Experiment: qHTS for Inhibitors of Cell Surface uPA Generation: FP59 Counterscreen for Cherry-picked Compounds
# Conditions: FP59 anthrax toxin cytotoxicity counterscreen, cells; series mostly up to 115 µM
# Potency means the concentration at half of the fitted maximal effect.
row,Compound,Potency
1,COc1ccccc1CN1CC(C(=O)NCc2cccc(C)n2)CCC1=O (centres undefined),inactive
2,CCc1ccc(NC(=O)Cn2cnc([N+](=O)[O-])c2)cc1,inactive
3,COCC(=O)N1CCC(n2nccc2NC(=O)c2ccccc2OC)CC1,inactive
4,CCOc1ccc(CCNC(=O)Cc2ccc(NC3=NC4CS(=O)(=O)CC4S3)cc2)cc1OCC (centres undefined),inactive
5,COC(=O)CCNS(=O)(=O)c1ccc2nsnc2c1,inactive
6,O=c1[nH]c2c(s1)C(c1ccc(O)cc1)C1C3CCC(C3)C1S2 (centres undefined),inactive
7,CCn1nc(NS(=O)(=O)c2ccccc2)c2cc3cc(C)ccc3nc21,inactive
8,CCC1=NN(C(=O)C(=O)Nc2ccc(OC)cc2)C(O)(C(F)(F)F)C1 (centres undefined),inactive
9,CC(Sc1nnc2ccccn12)C(=O)NCc1ccc2c(c1)OCO2 (centres undefined),inactive
10,COc1ccc(C(=O)OCC(=O)N(C)C2CCS(=O)(=O)C2)cc1S(=O)(=O)N(C)Cc1ccccc1 (centres undefined),inactive
11,CCNc1nc(Nc2ccc(C)c(Cl)c2)c2cnn(C)c2n1,inactive
12,O=C(Nc1ccc(Cl)cn1)C1CCCN(c2ncnc3c2nc2n3CCCCC2)C1 (centres undefined),inactive
13,CCOC(=O)C1CCN(C(=O)COC(=O)c2c(C)c(CC)nc3ccccc23)CC1,inactive
14,Cc1nc2nc(C)c(NS(=O)(=O)c3ccc(Cl)cc3)c(=O)n2[nH]1,inactive
15,O=C(Nc1ccc(NC(=O)c2ccco2)c(Cl)c1)c1ccccc1,inactive
16,O=C(NC1CCCCC1)C(c1ccco1)N(C(=O)c1csnn1)c1cccc(Cl)c1 (centres undefined),inactive
17,COc1cccc(C(=O)NCc2ccc3[nH]c(C)cc3c2)c1,inactive
18,C=CCOC(=O)C1=C[C@@H](c2coc3ccccc3c2=O)C[C@@H](OCc2ccc(CO)cc2)O1,inactive
19,Cc1ccsc1/C=C(\C#N)C(=O)NC1CCS(=O)(=O)C1 (centres undefined),inactive
20,O=C(N/N=C/c1cccs1)c1ccco1,inactive
21,CSCC[C@H](NC(=O)[C@H](Cc1ccccc1)n1c(=O)[nH]c2ccccc2c1=O)C(=O)N1CCC[C@@H]1C(=O)O,inactive
22,COc1cc(/C=N/NC(=O)Cc2csc(C)n2)ccc1OCC(C)C,inactive
23,COC(=O)c1c(NC(=O)c2c(OC)cccc2OC)sc2c1C(C(=O)OC)CC2 (centres undefined),inactive
24,Cc1ccc(C(=O)NNC(=O)CNc2cccc(Cl)c2)cc1,inactive
25,CCOC(=O)N1CCN(c2c(NCCCN3CCCCCC3)c(=O)c2=O)CC1,inactive
26,O=C(COC(=O)Cn1cnc2ccccc21)NCc1ccc(F)cc1,inactive
27,CCOc1ccc(OCC)c(NC(=O)c2ccc(CNc3c(N4CCCC4)c(=O)c3=O)cc2)c1,inactive

row,Compound,Potency
1,CC(C)CCN1C(=O)c2ccc(-c3nc4ccccc4c(=O)o3)cc2C1=O,inactive
2,CC(NC(=O)NC1CCCCC1)C(c1cccs1)N1CCN(C)CC1 (centres undefined),inactive
3,Cc1cc(C)cc(NC(=O)Cc2ccc(NC3=NC4CS(=O)(=O)CC4S3)cc2)c1 (centres undefined),inactive
4,CC(=O)N1CCN(C(=O)CSc2cc(C)c(Br)cc2C)CC1,inactive
5,CCNC(=S)NNC(=O)C(c1ccccc1)c1ccccc1,inactive
6,COc1ccc(-c2cc(-c3ccccc3)nc3ncnn23)cc1,inactive
7,CCOC(=O)CC(=O)CSc1nc2c(C)c(C)ccc2cc1C,inactive
8,CC1CCC(NC(=O)c2nn(C)c3c2CS(=O)(=O)c2ccccc2-3)CC1 (centres undefined),inactive
9,C=CC(=O)N1C/C(=C/c2ccccc2)C(=O)/C(=C\c2ccccc2)C1,13.1 µM (active)
10,O=C(CN(c1ccccc1F)S(=O)(=O)c1ccccc1)Nc1ccc2c(c1)OCCO2,inactive
11,O=C(O)c1ccc(-c2ccc(/C=C3\NC(=O)N(Cc4ccc(Cl)cc4)C3=O)o2)cc1,inactive
12,COC(=O)CSc1nc(N2CCOCC2)c2c(c1C#N)CCCC2,inactive
13,O=c1ccc(S(=O)(=O)N2CCCC2)c[nH]1,inactive
14,O=C(c1ccc(NC(=S)NCc2ccc(Cl)cc2)cc1)N1CCCCC1,inactive
15,CCCCCCCCCOC(=O)C1N2C(=O)[C@@H](NC(=O)COc3ccccc3)[C@H]2SC1(C)C (some centres undefined),inactive
16,COc1ccc(C(CNC(=O)C(C)Oc2ccc(Br)cc2)N2CCCC2)cc1 (centres undefined),inactive
17,COc1ccc(/C=C/C(=O)Nc2ccccc2Cl)cc1S(=O)(=O)N1CCOCC1,inactive
18,COc1ccc(C)cc1NC(=O)CSCc1cc(=O)n2c(C)csc2n1,inactive
19,CCN(CC)C(=O)Cn1cc(/C=C(\C#N)C(=O)NC2CC2)c2ccccc21,inactive
20,CCOc1ccccc1C(=O)NC1CCN(CC(=O)Nc2cc(OC)ccc2OC)CC1,inactive
21,CC(=O)c1ccc(OCCCCOc2ccc(C(C)=O)cc2)cc1,inactive
22,COCCN(C(=O)CSc1nnc(-c2ccncc2)n1C)c1c(N)n(CC(C)C)c(=O)[nH]c1=O,inactive
23,CC(=O)Nc1nc2ccccc2[nH]1,inactive
24,O=C1OCC/C1=C\c1ccc(O)cc1,inactive
25,Cc1cccc(C)c1NC(=O)c1c(O)c2ccccc2[nH]c1=O,inactive
26,O=S(=O)(NCCc1ccccc1F)c1cccc(S(=O)(=O)N2CCOCC2)c1,inactive
27,CCCCN(CC(=O)Nc1cccc(S(=O)(=O)N2CCCC2)c1)Cc1nc2ccccc2c(=O)[nH]1,inactive

row,Compound,Potency
1,Clc1ccc(-c2nc3ccccn3c2CN2CCSCC2)cc1,inactive
2,COc1ccc(OC)c(S(=O)(=O)N2CCC(NC(=O)c3ccccc3)CC2)c1,inactive
3,CCc1ccccc1N(CC(=O)N1CCCC1)S(C)(=O)=O,inactive
4,O=C(Cc1ccccc1)Nc1ccc(NC(=O)c2ccccc2)c(Cl)c1,inactive
5,C#CCN1C=C(C(=O)OCC)C(C)NS1(=O)=O (centres undefined),inactive
6,CC1(C)CC(CCC(=O)NC(=S)Nc2ccccc2Cl)C(=O)O1 (centres undefined),inactive
7,COc1ccccc1-c1ccc(SCC(=O)NCCc2ccccc2)nn1,inactive
8,CCC1(C)NC(=O)N(CC(=O)Nc2sc3c(c2C(N)=O)CCC3)C1=O (centres undefined),inactive
9,Cc1ccc(NC(=S)N2CCN(Cc3ccc4c(c3)OCO4)CC2)c(C)c1,inactive
10,Cc1ccccc1N1C(=O)C(Cc2ccc(F)cc2)S/C1=C(\C#N)C(N)=O (centres undefined),inactive
11,C[C@H]1CN([C@@H](C)CO)C(=O)c2cccc(NC(=O)c3cnccn3)c2O[C@@H]1CN(C)S(=O)(=O)c1ccc(F)cc1,inactive
12,O=C1c2ccccc2[C@@H]2C[C@H](NC34CC5CC(CC(C5)C3)C4)[C@@H](O)CCN12,inactive
13,Cc1ccc(NC(=O)CCCn2c(=S)[nH]c3ccsc3c2=O)cc1C,inactive
14,c1ccc(C2[C@H]3CN(Cc4cccnc4)[C@H](c4ccccc4)C34CC2(c2ccccc2)C4)cc1 (some centres undefined),inactive
15,COc1cccc2c1Oc1ncccc1N(C(=O)CCC(=O)NCc1ccc(C)cc1)C2,inactive
16,Cn1cccc1Cc1nnc(SCC(=O)Nc2ccc3c(c2)OCCO3)n1-c1ccc(F)cc1,inactive
17,C[N+]1(CC(O)c2ccccc2)CCCCCC1 (centres undefined),inactive
18,NC(=O)c1ccc(NC(=O)CN2CCN(S(=O)(=O)c3ccc4ccccc4c3)CC2)cc1,inactive
19,COC(/C=C/Nc1ccc(Cl)cc1)=C(C#N)C#N,inactive
20,Cc1nc(NC(=O)CSc2nnc(C3CC3)n2C)sc1C(=O)N(C)C,inactive
21,CC(C)NC(=O)NC(=O)CN1C(=O)NC(Cc2c[nH]c3ccccc23)C1=O (centres undefined),inactive
22,Cc1cc(NC(=O)COc2cccc([N+](=O)[O-])c2)no1,inactive
23,COc1cc(/C=C(/C#N)C(=O)Nc2ccccc2)ccc1OCc1ccc(C(=O)O)cc1,inactive
24,COc1ccc(C2=NS(=O)(=O)N(C)C(C(=O)NCc3ccccn3)=C2)cc1,inactive
25,CCC(=O)N1CCC(NC(=O)Nc2ccc(OC(F)(F)F)cc2)CC1,inactive
